MbtI inh: MbtI salicylate synthase inhibitors, primary screen, biochemical, fluorescence intensity; purified MbtI enzyme, fluorescence intensity read-out; inhibition, % (no concentration beside the values); actives 0.89% (n = 100,000); in the data active = inhibition mostly above about 56%, no sharp cut-off; inactive = mostly below about 77%
Target sequence (P9WFX0 whole entry, looked up): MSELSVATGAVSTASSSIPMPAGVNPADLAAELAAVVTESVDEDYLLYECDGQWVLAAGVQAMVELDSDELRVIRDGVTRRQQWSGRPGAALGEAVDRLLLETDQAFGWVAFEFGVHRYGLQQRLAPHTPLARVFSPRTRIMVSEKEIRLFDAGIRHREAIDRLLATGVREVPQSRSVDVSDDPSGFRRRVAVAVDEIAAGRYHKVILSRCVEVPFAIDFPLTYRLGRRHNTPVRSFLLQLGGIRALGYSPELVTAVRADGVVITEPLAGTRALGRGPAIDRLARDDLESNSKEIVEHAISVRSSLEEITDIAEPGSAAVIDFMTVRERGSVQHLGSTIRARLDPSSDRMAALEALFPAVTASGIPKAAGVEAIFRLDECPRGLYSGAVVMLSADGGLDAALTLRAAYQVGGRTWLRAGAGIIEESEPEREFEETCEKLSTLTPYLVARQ
MenB inh: M. tuberculosis MenB inhibitors, primary screen, biochemical, absorbance | actives 0.43% (n = 100,000) | AID 540299, 2011 | MenB enzyme assay, absorbance read-out | inhibition, % (test concentration not listed); in the data active = inhibition above about 21%, passing the limit was not always enough
AID504770: growth inhibition of E. coli YBA685, primary screen, V. cholerae RctB inhibitors. E. coli YBA685 rctB-dependent plasmid, OD600 growth, 3 h; active compounds read low. z-score (concentration not given with the values). actives 0.27% (n = 130,000); in the data active = z-score below about -2, passing the limit was not always enough
Polio RdRp inh: poliovirus RdRp elongation inhibitors, primary screen, biochemical, fluorescence polarization, total intensity; Genome polyprotein (Poliovirus type 1 (strain Mahoney)), P03300; poliovirus polymerase elongation; active compounds read low; % elongation, % (compound at 16.7 µg/mL); actives 0.66% (n = 150,000); in the data active = % elongation below about 90%
Starred values were filed as active, the others as inactive; i = inactive; x = no result given. Rows were chosen to be rich in hits. Some 1.4% of all compounds tested hit in one or more screens of this group.

SMILES	MbtI inh	MenB inh	AID504770	Polio RdRp inh
N#Cc1ccc(-c2cccnc2)n(CC(=O)N2CCOCC2)c1=O	27	42*	1.1	101
CCn1cc(C(=O)O)c(=O)c2cc(F)c(N3CCNCC3)nc21	-31	6	-3.5*	104
O=C(O)CCC(=O)c1ccccc1	-6	-4	-0.5	75*
COc1ccccc1-c1nnc(SCC(=O)c2ccc(F)cc2)n1-c1ccccc1	x	x	x	83*
N#Cc1cccc(N2C(=O)C=CC2=O)c1	x	x	-2.8*	x
C=CCOc1cccc(-c2nc(-c3ccccn3)no2)c1	-35	-2	-0.1	101
CCCN1CCN(CCCNC(=O)c2cc3c(Cl)nc4ccccc4c3s2)CC1	x	x	x	67*
O=S(=O)(c1ccc(Br)cc1)N1CCNCC1	x	6	0.5	104
COc1ccc(-c2ccc(/C=N/NC(N)=O)o2)cc1	-102	-74	1.6	103
Nn1c(CCC2CCCCC2)n[nH]c1=S	86*	-63	-0.15	81*
S=C(c1c[nH]c2ccccc12)N1CCCCC1	79*	-21	-0.2	105
COc1ccc(-c2csc(-n3nc(C)cc3C)n2)cc1	x	x	-0.45	x
Cc1[nH]c(=S)n(CC2CCCO2)c1C (stereo not drawn)	95*	12	1.4	95
COc1ccc(C2C(C#N)=C(N)SC3C(=O)N(c4ccc(Br)cc4)C(=O)C32)cc1 (stereo not drawn)	x	-8	0.25	77*
O=C(OCc1c(F)cccc1Cl)c1cnc2sccn2c1=O	106	-18	-0.6	101
C1CCCN(c2nc(N3CCCCCC3)nc(N3CCCCCC3)n2)CC1	0	-16	-0.35	101
Cc1ccc(NNC(=S)NC(=O)C2CC2)c(C)c1	95*	-55	0.65	100
COc1ccccc1C(=O)CN1CCCCC1C (stereo not drawn)	-2	-21	0.5	107
O=C(Oc1ccc(C=Nc2ccccc2Br)cc1)c1ccccn1	x	x	0.65	x
N#Cc1c(NC(=O)/C=C/c2cccs2)sc2c1CCC2	x	x	-0.45	x
O=C(COc1cc(Cl)ccc1Cl)Nc1cccc2nsnc12	-8	-15	1.8	105
COC(=O)C(F)C(=O)OC	-1	11	0.8	88*
CCN1CCC2(CC1)N=C(c1ccccc1)C(=S)N2	77*	-23	-1	104
Cc1ccc(S(=O)(=O)N2CCN(Cn3nc(C)sc3=S)CC2)c(C)c1	68*	15	1.5	106
O=C(COc1ccccc1)Nc1sc2c(c1C(=O)Nc1ccccc1Cl)CCCCC2	x	x	x	102
SMILES	MbtI inh	MenB inh	AID504770	Polio RdRp inh
O=C(c1cccs1)N1CCN(C/C=C/c2ccccc2)CC1	-7	43*	-0.15	101
COCCn1c(C)cc(/C=N/n2c(C)nc3ccccc3c2=O)c1C	-2	2	-0.3	104
CCCCNC(=O)CN1CCN(Cc2cccc(OCC)c2OC)CC1	-6	7	0.35	88*
CC(C)c1nnc(SCC(=O)Nc2ccc(Cl)cc2)n1N	89*	3	-0.65	104
CCOC(=O)c1ccc(N=Cc2ccc(CC)cc2)cc1	x	7	-0.15	97
O=c1[nH]c(-c2ccccc2O)nc2sc3c(c12)CCCC3	x	-4	-0.2	89*
O=C1c2ccccc2C(=O)C1(O)N1CCOCC1	2	19	0	34*
CC(=O)c1ccc(NC(=O)C2=CC(c3ccc4c(c3)OCO4)=NS(=O)(=O)N2C)cc1	x	x	x	108
O=C1C2CN3CCN(C2)CC1(c1ccccc1)C3	0	x	1.8	x
Cc1cc2nc3ccc(=[N+](C)C)cc-3sc2cc1N	x	12	13	2.0*
CCOC(=O)c1ccc(NC(=O)Cn2ncc3c4ccccc4n(Cc4ccccc4)c3c2=O)cc1	x	x	0.4	x
CN1C=C(c2ccccc2)N(c2ccccc2)C1	x	-26	1.5	67*
CCN(CC1COc2ccccc2O1)C(=O)c1ccc2c(c1)SC1=NS(=O)(=O)CCN12 (stereo not drawn)	7	-33	1.2	84*
CCOc1ccccc1-c1n[nH]c(=S)n1N	90	-7	-0.2	83*
Cc1cc(C)c(S(=O)(=O)N2CCCCC2)cc1C	x	x	-0.1	x
CC(C)(C)c1cs/c(=N/c2ccccn2)n1-c1ccc(Cl)cc1	-11	-6	0.35	102
CCC(=O)C1(Sc2nc3ccccc3[nH]2)CC(C)(C)OC1=O (stereo not drawn)	102*	-10	-0.4	102
CCCn1nnnc1SCC(=O)c1ccccc1	3	31*	1.6	103
CC(=O)Nc1nc(-c2ccccc2)[n+](-c2ccccc2)s1	x	x	-0.55	x
Cc1cc2ccccc2c(=O)n1CC(=O)NCC(=O)Nc1ccc(F)cc1	11	-22	-0.6	102
Cn1ncc(Br)c1N1C(=O)C=CC1=O	x	x	-3*	x
NCc1nc(-c2ccccc2)no1	-1	17	-0.75	100
CCOc1ccc(-c2nc3ccc(C)cc3[nH]2)cc1	x	x	1.1	x
O=c1nc2n(c3sc4c(c13)CCCC4)CC(O)=C2c1nc2ccccc2s1	4	-8	-0.65	105
C[C@@H]1NCCc2cc(O)c(O)cc21	76*	2	x	101
SMILES	MbtI inh	MenB inh	AID504770	Polio RdRp inh
C=CCn1c(C(C)Oc2ccc(Cl)cc2Cl)n[nH]c1=S (stereo not drawn)	38	-16	-0.75	103
Cc1noc(C)c1C(=O)N1CC(C(N)=O)Oc2ccccc21 (stereo not drawn)	-4	-6	-0.3	108
COc1ccc(/C=C2\SC(=O)N(c3c(C)n(C)n(-c4ccccc4)c3=O)C2=O)cc1OC	87*	-32	0.1	81*
CCCC(C)C1C(C#N)=C(N)Oc2cc(N)ccc21 (stereo not drawn)	8	-2	0.6	106
C#CCn1c(-c2ccccc2)nc2ccccc21	88	-9	-0.55	102
Brc1cccc(-c2noc(CCCOc3ccccc3)n2)c1	-7	15	0.15	103
CCN(CC)c1ncccc1C(=O)N1CCCC1	3	-54	-0.65	105
O=C(Sc1ncccc1C(F)(F)F)c1ccc(Cl)cc1	x	x	0.45	x
OCCOc1nc(N2CCOCC2)nc(N2CCOCC2)n1	-13	-6	-0.9	102
CCC(C)NC(=O)C1c2ccccc2C(=O)N1C(C)CCc1ccccc1 (stereo not drawn)	x	x	-0.2	x
CCc1ccc(OC(=O)CSc2nnc(-c3ccc4c(c3)OCO4)o2)cc1	x	x	x	102
O=C(CC(c1cccs1)N1Cc2ccccc2C1=O)NCc1ccc(CN2CCOCC2)o1 (stereo not drawn)	-11	-2	-0.25	102
Cc1cc(NCCCN2CCCC2=O)n2c(nc3ccccc32)c1C#N	70	37*	1.1	104
O=C(CSc1nnc(C2CC2)n1Cc1ccco1)c1cccc(Cl)c1	34	-11	1.5	99
CCOC(=O)C1CCCN(Cc2ccc(Cl)cc2)C1 (stereo not drawn)	-14	-23	-0.55	101
